According to PMC9911399, “Two distinct binding modes provide the RNA-binding protein RbFox with extraordinary sequence specificity”:
Substitutions are numbered along the chain they refer to; changes in the protein carry UniProt numbers. In all, about 16,000 sequences were measured (“ka relative to ugcaugu”: median about 0.0091, highest 2% from about 0.032 on). Many of the other results were omitted from the sample, so the highest values are more common in it than they were.

T1: RBFOX1 RRM (Homo sapiens, UniProt Q9NWB1 109-208)
T1 sequence: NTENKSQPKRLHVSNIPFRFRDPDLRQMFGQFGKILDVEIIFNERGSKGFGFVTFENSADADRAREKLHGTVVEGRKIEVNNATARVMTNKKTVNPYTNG

B1: GCUAGGA (DNA:RNA)
RNA: GGGAGACCGGAAUUCAGAUUGUCCGCUAGGAUUAAAUCCCGUCGUAGCCACCA
DNA 1: CAATCTGAATTCCGGTCTCCC
DNA 2: TGGTGGCTACGACGGGATT
B2: UCAGCGA (DNA:RNA)
RNA: B1 RNA with G25U, U27A, A28G, G29C
DNA 1: CAATCTGAATTCCGGTCTCCC
DNA 2: TGGTGGCTACGACGGGATT
B3: ACCACAA (DNA:RNA)
RNA: B1 RNA with G25A, U27C, G29C, G30A
DNA 1: CAATCTGAATTCCGGTCTCCC
DNA 2: TGGTGGCTACGACGGGATT
B4: GUCGAGG (DNA:RNA)
RNA: B1 RNA with C26U, U27C, A28G, G29A, A31G
DNA 1: CAATCTGAATTCCGGTCTCCC
DNA 2: TGGTGGCTACGACGGGATT
B5: GACCCGU (DNA:RNA)
RNA: B1 RNA with C26A, U27C, A28C, G29C, A31U
DNA 1: CAATCTGAATTCCGGTCTCCC
DNA 2: TGGTGGCTACGACGGGATT
B6: AGAUGGC (DNA:RNA)
RNA: B1 RNA with G25A, C26G, U27A, A28U, A31C
DNA 1: CAATCTGAATTCCGGTCTCCC
DNA 2: TGGTGGCTACGACGGGATT
B7: CGCUGGA (DNA:RNA)
RNA: B1 RNA with G25C, C26G, U27C, A28U
DNA 1: CAATCTGAATTCCGGTCTCCC
DNA 2: TGGTGGCTACGACGGGATT
B8: GCUAUGG (DNA:RNA)
RNA: B1 RNA with G29U, A31G
DNA 1: CAATCTGAATTCCGGTCTCCC
DNA 2: TGGTGGCTACGACGGGATT
B9: CACCGAC (DNA:RNA)
RNA: B1 RNA with G25C, C26A, U27C, A28C, G30A, A31C
DNA 1: CAATCTGAATTCCGGTCTCCC
DNA 2: TGGTGGCTACGACGGGATT
B10: GGAAGCG (DNA:RNA)
RNA: B1 RNA with C26G, U27A, G30C, A31G
DNA 1: CAATCTGAATTCCGGTCTCCC
DNA 2: TGGTGGCTACGACGGGATT
B11: CUCUACU (DNA:RNA)
RNA: GGGAGACCGGAAUUCAGAUUGUCCCUCUACUUUAAAUCCCGUCGUAGCCACCA
DNA 1: CAATCTGAATTCCGGTCTCCC
DNA 2: TGGTGGCTACGACGGGATT
B12: GUCAUUG (DNA:RNA)
RNA: B11 RNA with C25G, U28A, A29U, C30U, U31G
DNA 1: CAATCTGAATTCCGGTCTCCC
DNA 2: TGGTGGCTACGACGGGATT
B13: CGGCUGA (DNA:RNA)
RNA: B1 RNA with G25C, C26G, U27G, A28C, G29U
DNA 1: CAATCTGAATTCCGGTCTCCC
DNA 2: TGGTGGCTACGACGGGATT
B14: CGGCUGC (DNA:RNA)
RNA: B11 RNA with U26G, C27G, U28C, A29U, C30G, U31C
DNA 1: CAATCTGAATTCCGGTCTCCC
DNA 2: TGGTGGCTACGACGGGATT
B15: UGAUUCG (DNA:RNA)
RNA: B11 RNA with C25U, U26G, C27A, A29U, U31G
DNA 1: CAATCTGAATTCCGGTCTCCC
DNA 2: TGGTGGCTACGACGGGATT
B16: GUGCUGA (DNA:RNA)
RNA: B1 RNA with C26U, U27G, A28C, G29U
DNA 1: CAATCTGAATTCCGGTCTCCC
DNA 2: TGGTGGCTACGACGGGATT
B17: UGCUGGC (DNA:RNA)
RNA: B11 RNA with C25U, U26G, A29G, C30G, U31C
DNA 1: CAATCTGAATTCCGGTCTCCC
DNA 2: TGGTGGCTACGACGGGATT
B18: UGGCUGC (DNA:RNA)
RNA: B1 RNA with G25U, C26G, U27G, A28C, G29U, A31C
DNA 1: CAATCTGAATTCCGGTCTCCC
DNA 2: TGGTGGCTACGACGGGATT
B19: GUCCUGA (DNA:RNA)
RNA: B1 RNA with C26U, U27C, A28C, G29U
DNA 1: CAATCTGAATTCCGGTCTCCC
DNA 2: TGGTGGCTACGACGGGATT
B20: UGGCUGA (DNA:RNA)
RNA: B1 RNA with G25U, C26G, U27G, A28C, G29U
DNA 1: CAATCTGAATTCCGGTCTCCC
DNA 2: TGGTGGCTACGACGGGATT
B21: UGAUGGC (DNA:RNA)
RNA: B1 RNA with G25U, C26G, U27A, A28U, A31C
DNA 1: CAATCTGAATTCCGGTCTCCC
DNA 2: TGGTGGCTACGACGGGATT
B22: ACUAAUA (DNA:RNA)
RNA: B1 RNA with G25A, G29A, G30U
DNA 1: CAATCTGAATTCCGGTCTCCC
DNA 2: TGGTGGCTACGACGGGATT
B23: UCAUCUC (DNA:RNA)
RNA: B11 RNA with C25U, U26C, C27A, A29C, C30U, U31C
DNA 1: CAATCTGAATTCCGGTCTCCC
DNA 2: TGGTGGCTACGACGGGATT
B24: ACUUGAA (DNA:RNA)
RNA: B1 RNA with G25A, A28U, G30A
DNA 1: CAATCTGAATTCCGGTCTCCC
DNA 2: TGGTGGCTACGACGGGATT
B25: UAACAGC (DNA:RNA)
RNA: B11 RNA with C25U, U26A, C27A, U28C, C30G, U31C
DNA 1: CAATCTGAATTCCGGTCTCCC
DNA 2: TGGTGGCTACGACGGGATT
B26: CCUUGGA (DNA:RNA)
RNA: B1 RNA with G25C, A28U
DNA 1: CAATCTGAATTCCGGTCTCCC
DNA 2: TGGTGGCTACGACGGGATT
B27: UGAGAAC (DNA:RNA)
RNA: B11 RNA with C25U, U26G, C27A, U28G, C30A, U31C
DNA 1: CAATCTGAATTCCGGTCTCCC
DNA 2: TGGTGGCTACGACGGGATT
B28: GACUAUG (DNA:RNA)
RNA: B11 RNA with C25G, U26A, C30U, U31G
DNA 1: CAATCTGAATTCCGGTCTCCC
DNA 2: TGGTGGCTACGACGGGATT
B29: UAACGUU (DNA:RNA)
RNA: B11 RNA with C25U, U26A, C27A, U28C, A29G, C30U
DNA 1: CAATCTGAATTCCGGTCTCCC
DNA 2: TGGTGGCTACGACGGGATT
B30: GCGCACG (DNA:RNA)
RNA: B11 RNA with C25G, U26C, C27G, U28C, U31G
DNA 1: CAATCTGAATTCCGGTCTCCC
DNA 2: TGGTGGCTACGACGGGATT
B31: GCACCGC (DNA:RNA)
RNA: B1 RNA with U27A, A28C, G29C, A31C
DNA 1: CAATCTGAATTCCGGTCTCCC
DNA 2: TGGTGGCTACGACGGGATT
B32: GCACCCG (DNA:RNA)
RNA: B1 RNA with U27A, A28C, G29C, G30C, A31G
DNA 1: CAATCTGAATTCCGGTCTCCC
DNA 2: TGGTGGCTACGACGGGATT
B33: CGCACGC (DNA:RNA)
RNA: B11 RNA with U26G, U28A, A29C, C30G, U31C
DNA 1: CAATCTGAATTCCGGTCTCCC
DNA 2: TGGTGGCTACGACGGGATT
B34: GCGCACC (DNA:RNA)
RNA: B11 RNA with C25G, U26C, C27G, U28C, U31C
DNA 1: CAATCTGAATTCCGGTCTCCC
DNA 2: TGGTGGCTACGACGGGATT
B35: GCACGUC (DNA:RNA)
RNA: B1 RNA with U27A, A28C, G30U, A31C
DNA 1: CAATCTGAATTCCGGTCTCCC
DNA 2: TGGTGGCTACGACGGGATT
B36: GCGCAGA (DNA:RNA)
RNA: B1 RNA with U27G, A28C, G29A
DNA 1: CAATCTGAATTCCGGTCTCCC
DNA 2: TGGTGGCTACGACGGGATT
B37: CGCGUCG (DNA:RNA)
RNA: B11 RNA with U26G, U28G, A29U, U31G
DNA 1: CAATCTGAATTCCGGTCTCCC
DNA 2: TGGTGGCTACGACGGGATT
B38: GCACGCG (DNA:RNA)
RNA: B1 RNA with U27A, A28C, G30C, A31G
DNA 1: CAATCTGAATTCCGGTCTCCC
DNA 2: TGGTGGCTACGACGGGATT
B39: CGCCACG (DNA:RNA)
RNA: B11 RNA with U26G, U28C, U31G
DNA 1: CAATCTGAATTCCGGTCTCCC
DNA 2: TGGTGGCTACGACGGGATT
B40: GCGUCCG (DNA:RNA)
RNA: B11 RNA with C25G, U26C, C27G, A29C, U31G
DNA 1: CAATCTGAATTCCGGTCTCCC
DNA 2: TGGTGGCTACGACGGGATT
B41: GCACGCU (DNA:RNA)
RNA: B1 RNA with U27A, A28C, G30C, A31U
DNA 1: CAATCTGAATTCCGGTCTCCC
DNA 2: TGGTGGCTACGACGGGATT

Each binder was assayed against T1, RBFOX1 RRM (assay: EMSA; HiTS-Eq, 1 nM pool, 10 min; buffer printed only for the single-RNA assays: 10 mM Tris pH 7.5, 150 mM NaCl, 3.4 mM EDTA, 0.001% NP-40, 30 C). Settings: tags: His6 N-terminal (pET28a); label: 5' 32P.
How it was run: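 Purified RbFox RRM, wild type or mutant, was incubated for 10 min in 50 µL with 1 nM of a 5′-radiolabelled RNA pool carrying 7 randomized nucleotides, whose flanks were annealed to DNA oligonucleotides, over a series of increasing protein concentrations. Unbound RNA was resolved on 8% native PAGE, cut out, reverse-transcribed, barcoded by PCR and sequenced on an Illumina HiSeq 2500. Relative association constants were derived from changes in read counts for each RNA species versus the control reaction and normalised to the cognate motif.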
B1 was tested, and the binding signal was 0.00693 KA relative to UGCAUGU. In the case of B2, the binding signal is reported as 0.00561 KA relative to UGCAUGU. In the case of B3, the binding signal is reported as 0.00102 KA relative to UGCAUGU. With B4 the binding signal was 0.0114 KA relative to UGCAUGU. With B5 the binding signal was 0.00715 KA relative to UGCAUGU. For B6, the binding signal was 0.0111 KA relative to UGCAUGU. B7 was tested, and the binding signal was 0.00997 KA relative to UGCAUGU. For B8, the binding signal was 0.0134 KA relative to UGCAUGU. With B9 the binding signal was 0.00223 KA relative to UGCAUGU. For B10, the binding signal was 0.0177 KA relative to UGCAUGU. In the case of B11, the binding signal is reported as 0.00629 KA relative to UGCAUGU. B12 was tested, and the binding signal was 0.0126 KA relative to UGCAUGU. B13 was tested, and the binding signal was 0.022 KA relative to UGCAUGU. For B14, the binding signal was 0.018 KA relative to UGCAUGU. In the case of B15, the binding signal is reported as 0.0228 KA relative to UGCAUGU. With B16 the binding signal was 0.0323 KA relative to UGCAUGU. B17 was tested, and the binding signal was 0.0238 KA relative to UGCAUGU. B18 was tested, and the binding signal was 0.0373 KA relative to UGCAUGU. For B19, the binding signal was 0.0213 KA relative to UGCAUGU. In the case of B20, the binding signal is reported as 0.036 KA relative to UGCAUGU. In the case of B21, the binding signal is reported as 0.0129 KA relative to UGCAUGU. In the case of B22, the binding signal is reported as 0.00101 KA relative to UGCAUGU. B23 was tested, and the binding signal was 0.00423 KA relative to UGCAUGU. For B24, the binding signal was 0.0101 KA relative to UGCAUGU. For B25, the binding signal was 0.00375 KA relative to UGCAUGU. B26 was tested, and the binding signal was 0.00739 KA relative to UGCAUGU. With B27 the binding signal was 0.0124 KA relative to UGCAUGU. With B28 the binding signal was 0.0187 KA relative to UGCAUGU. For B29, the binding signal was 0.00814 KA relative to UGCAUGU. In the case of B30, the binding signal is reported as 0.062 KA relative to UGCAUGU. In the case of B31, the binding signal is reported as 0.00949 KA relative to UGCAUGU. In the case of B32, the binding signal is reported as 0.00754 KA relative to UGCAUGU. In the case of B33, the binding signal is reported as 0.0306 KA relative to UGCAUGU. In the case of B34, the binding signal is reported as 0.0133 KA relative to UGCAUGU. With B35 the binding signal was 0.0416 KA relative to UGCAUGU. In the case of B36, the binding signal is reported as 0.0118 KA relative to UGCAUGU. In the case of B37, the binding signal is reported as 0.0133 KA relative to UGCAUGU. With B38 the binding signal was 0.0376 KA relative to UGCAUGU. For B39, the binding signal was 0.0114 KA relative to UGCAUGU. With B40 the binding signal was 0.0136 KA relative to UGCAUGU. In the case of B41, the binding signal is reported as 0.0317 KA relative to UGCAUGU.
